The values that follow come from PubChem BioAssay (NCI).

The panel holds about 83,000 compounds, 20% with a hit somewhere; the sample as a whole holds those more often.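 The endpoint reported here, percent growth, reads 100 for growth as untreated, 0 for no net growth and -100 for all cells dead.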 A number with no mark means an inactive call. Activity calls are given as the source filed them. The calls were made as follows: active = growth percent below 10; inactive = the rest.

Test in all cases: NCI-60 one-dose screen, 48 h (100 = growth as untreated, 0 = no growth, -100 = all killed)
One test deals with K-562 leukemia. Particulars: 10 µM unless noted.
The test system of a further test is MALME-3M melanoma. Conditions: 10 µM unless noted.
For a further test, the system named is MDA-MB-231 breast. Particulars: 10 µM unless noted.
The next test has as its system RXF 393 renal. Conditions: 10 µM unless noted.
Another test relates to SF-268 CNS. Particulars: 10 µM unless noted.
The test system of a further test is SF-295 CNS. Particulars: 10 µM unless noted.
A further test has as its system SF-539 CNS. Particulars: 10 µM unless noted.
Another test deals with UACC-257 melanoma. Particulars: 10 µM unless noted.
A further test relates to M14 melanoma. Particulars: 10 µM unless noted.
In a further test the test system is HCT-15 colon. Particulars: 10 µM unless noted.
A further test has as its system HT29 colon. Conditions: 10 µM unless noted.
The subject of another test is SNB-75 CNS. Particulars: 10 µM unless noted.
In the next test the test system is SNB-19 CNS. Conditions: 10 µM unless noted.
The next test deals with U251 CNS. Particulars: 10 µM unless noted.
A further test relates to PC-3 prostate. Conditions: 10 µM unless noted.
The test system of another test is SK-MEL-5 melanoma. Conditions: 10 µM unless noted.
The next test deals with LOX IMVI melanoma. Conditions: 10 µM unless noted.
Another test has as its system SK-MEL-28 melanoma. Conditions: 10 µM.
A further test has as its system SK-MEL-2 melanoma. Particulars: 10 µM unless noted.
A further test relates to UACC-62 melanoma. Conditions: 10 µM unless noted.

Consider `C[n+]1c2ccccc2nc2ccc(NCCO)cc21`, for which the growth in the test on K-562 leukemia was 68.2%; with MALME-3M melanoma, 101%; with MDA-MB-231 breast it was 77.2%; in the test with RXF 393 renal it was 83.2%; with SF-268 CNS, 63.7%; in the test on SF-295 CNS, 98.5%. The growth in the test with SF-539 CNS was 90.8%; with UACC-257 melanoma, 99.2%; in the test with M14 melanoma it was 92.8%; in the test with HCT-15 colon, 93.8%; with HT29 colon it was 8.37% (active); in the test on SNB-75 CNS it was 98.8%. Further, the growth in the test with SNB-19 CNS was 78.3%; in the test with U251 CNS it was 80.5%; with PC-3 prostate, 50.7%; in the test with SK-MEL-5 melanoma, 98%; with LOX IMVI melanoma, 90.6%; with SK-MEL-28 melanoma, 110%. The growth in the test with SK-MEL-2 melanoma was 102%.
For `COC(=O)/C(CCC=C(C)C)=C1\[C@@H](OC(C)=O)C[C@@]2(C)[C@H]1CC(=O)N[C@H]1[C@@]3(C)CCNC(=O)[C@@H](C)[C@@H]3CC[C@@]12C`, the growth in the test with K-562 leukemia was 101%; with MALME-3M melanoma it was 101%; in the test on MDA-MB-231 breast, 102%; with RXF 393 renal it was 112%; in the test on SF-268 CNS it was 101%; in the test with SF-295 CNS it was 101%. Also, the growth is 103% in the test with SF-539 CNS; 104% in the test with UACC-257 melanoma; 98.5% with M14 melanoma; 106% in the test with HCT-15 colon; 102% with HT29 colon; 96.2% in the test with SNB-75 CNS. Moreover, the growth in the test with SNB-19 CNS is 98.6%; with U251 CNS, 102%; in the test on PC-3 prostate it was 97.8%; in the test on SK-MEL-5 melanoma it was 95.4%; in the test with LOX IMVI melanoma it was 97.9%; with SK-MEL-28 melanoma, 106%. Besides, the growth with SK-MEL-2 melanoma was 106%.
For the compound `COc1ccc(C2C3=C(COC3=O)N(CCO)c3cc4c(cc32)OCCO4)cc1` (stereo not given), the growth with K-562 leukemia is 53.1%; with MALME-3M melanoma it was 103%; in the test with MDA-MB-231 breast, 91.2%; in the test with RXF 393 renal, 75.5%; in the test with SF-268 CNS it was 86.5%; with SF-295 CNS, 55.8%. For the same compound, the growth in the test on SF-539 CNS was 83.1%; with UACC-257 melanoma, 69%; in the test with M14 melanoma it was 77.7%; with HCT-15 colon it was 65.6%; in the test on HT29 colon, 50.7%; in the test on SNB-75 CNS it was 60.4%. The growth was 81.2% in the test on SNB-19 CNS; 87% in the test on U251 CNS; 72.9% in the test with PC-3 prostate; 60.8% in the test on SK-MEL-5 melanoma; 72.4% in the test with UACC-62 melanoma; 77.4% in the test on LOX IMVI melanoma. In addition, the growth with SK-MEL-2 melanoma is 95%.
Consider `O=C(Nc1ccccc1O)c1ccc(Oc2cccc(C(=O)Nc3ccccc3O)c2)cc1`, for which the growth is -29.1% (active) with K-562 leukemia; 13.6% in the test on MALME-3M melanoma; 32% with MDA-MB-231 breast; 26.6% in the test on RXF 393 renal; 0.105% (active) with SF-268 CNS; -28.5% (active) in the test with SF-295 CNS. In addition, the growth is 7.4% (active) in the test with SF-539 CNS; 10.4% with UACC-257 melanoma; -44.5% (active) in the test with M14 melanoma; 32.2% in the test with HCT-15 colon; 77.7% in the test on HT29 colon; 31.1% in the test with SNB-75 CNS. The growth with SNB-19 CNS was 21.7%; in the test on U251 CNS, 11.8%; with PC-3 prostate it was 32.6%; in the test on SK-MEL-5 melanoma it was 10.9%; with SK-MEL-28 melanoma, 32.6%; with SK-MEL-2 melanoma, 28.4%.
Consider `COc1ccccc1N1CCN(C(CNS(=O)(=O)c2ccc(Cl)cc2)c2cccnc2)CC1` (stereo not given), for which the growth was 28.4% with K-562 leukemia; 60.2% in the test with MALME-3M melanoma; 71% in the test on MDA-MB-231 breast; 36.3% in the test on RXF 393 renal; 90.8% in the test on SF-268 CNS; 2.26% (active) in the test on SF-295 CNS. Besides, the growth was 64.9% in the test with SF-539 CNS; 120% in the test on UACC-257 melanoma; 104% with M14 melanoma; 49% in the test on HCT-15 colon; 45.3% with HT29 colon; 91.4% in the test on SNB-75 CNS. The growth in the test on SNB-19 CNS is 107%; in the test with U251 CNS, 61.7%; with PC-3 prostate it was 48.9%; with SK-MEL-5 melanoma, 90.2%; in the test with UACC-62 melanoma, 100%; with SK-MEL-28 melanoma, 85.2%. The growth with SK-MEL-2 melanoma was 120%.
With `CC1=C(C(=O)OCC2CCN(C(=O)OC(C)(C)C)CC2)[C@H](c2cccc(Br)c2)C2=C(CC(C)(C)CC2=O)N1`, the growth in the test on K-562 leukemia is 15.8%; in the test on MALME-3M melanoma, 26.1%; with MDA-MB-231 breast, 46%; in the test with RXF 393 renal, 66.3%; in the test with SF-268 CNS it was 33.1%; in the test on SF-295 CNS, 39.9%. The growth is 41.2% in the test on SF-539 CNS; 29.1% in the test with UACC-257 melanoma; 29.8% in the test with M14 melanoma; 21% in the test on HCT-15 colon; 16.7% in the test with HT29 colon; 47.8% in the test with SNB-75 CNS. Besides, the growth in the test with SNB-19 CNS was 42.5%; in the test with U251 CNS, 30%; with PC-3 prostate, 17.5%; with SK-MEL-5 melanoma it was -32.8% (active); in the test with LOX IMVI melanoma, 17.5%; in the test on SK-MEL-28 melanoma it was 50.1%. Moreover, in the test on SK-MEL-2 melanoma, the growth was 61.1%.
Turning to `Cc1ccc(C2CC(c3ccc(Nc4nc(NCCO)nc(Nc5ccc(Cl)cc5)n4)cc3)=NN2c2cc(Cl)cc(Cl)c2)cc1` (stereo not given), the growth was 99.9% with K-562 leukemia; 102% with MALME-3M melanoma; 91.3% with MDA-MB-231 breast; 88.6% in the test with RXF 393 renal; 79.7% with SF-268 CNS; 100% in the test on SF-295 CNS. The growth is 92.4% in the test with SF-539 CNS; 101% in the test with UACC-257 melanoma; 121% with M14 melanoma; 99.3% in the test on HCT-15 colon; 107% in the test with HT29 colon; 85.2% in the test with SNB-75 CNS. Also, the growth is 106% with SNB-19 CNS; 97.4% in the test with U251 CNS; 98.9% with PC-3 prostate; 92.4% in the test with SK-MEL-5 melanoma; 98.7% with LOX IMVI melanoma; 105% in the test on SK-MEL-28 melanoma. The growth in the test on SK-MEL-2 melanoma is 122%.
As to `Cc1nc2ccccc2c(/C=C/c2ccc(F)cc2)c1C(N)=O`, the growth in the test on K-562 leukemia is 95.8%; in the test on MALME-3M melanoma it was 105%; with MDA-MB-231 breast it was 92%; in the test with RXF 393 renal it was 106%; with SF-268 CNS, 96.4%; with SF-295 CNS, 102%. In addition, the growth is 102% in the test on SF-539 CNS; 99.9% with UACC-257 melanoma; 103% with M14 melanoma; 108% with HCT-15 colon; 115% in the test on HT29 colon; 85.4% in the test on SNB-75 CNS. The growth with SNB-19 CNS is 99.2%; with U251 CNS, 98.1%; in the test with PC-3 prostate it was 89.1%; in the test on SK-MEL-5 melanoma, 95.9%; in the test with LOX IMVI melanoma, 96.4%; in the test with SK-MEL-28 melanoma, 117%. The growth in the test on SK-MEL-2 melanoma was 105%.
Take `CC(C)CCNCC(O)Cn1c2ccccc2c2ccccc21` (stereo not given): the growth in the test with K-562 leukemia is 1.84% (active); in the test with MALME-3M melanoma, -12.3% (active); in the test with MDA-MB-231 breast, 41.6%; in the test with RXF 393 renal, 8.43% (active); in the test on SF-268 CNS it was 30.7%; in the test with SF-295 CNS it was -40% (active). Further, the growth was 16.1% with SF-539 CNS; 1.45% (active) in the test with UACC-257 melanoma; 11.8% with M14 melanoma; 14.9% in the test on HCT-15 colon; -12.7% (active) in the test with HT29 colon; -3.3% (active) with SNB-75 CNS. The growth in the test with SNB-19 CNS is 24.4%; with U251 CNS it was 14.4%; in the test on PC-3 prostate, 20.2%; in the test with SK-MEL-5 melanoma, -20.6% (active); in the test on LOX IMVI melanoma, 1.91% (active); in the test on SK-MEL-28 melanoma it was 14.9%. Also, the growth in the test on SK-MEL-2 melanoma is 13.7%.
